# Inconclusive results are not listed. Where a call stands in place of a potency, no number is given. Calls of active or inactive are those of the source. The call rests on the fitted dose curve; in most records, active means well fitted inhibition curve with a large enough effect; inconclusive means small, poorly fitted or top-dose-only effect; inactive means no such curve, though single readings can be large or run the other way.
# Test system: Zika virus NS2B-NS3 protease (linked construct)
# Assay: Primary screen NINDS Rhodamine qHTS for Zika virus inhibitors (AID 1347160); further: nearly all actives have a fitted effect of over 55% in size
# Settings: purified NS2B-NS3 protease, Rhodamine110 substrate fluorescence; series mostly up to 57.1 µM
# Method in brief: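 Aprotinin served as in-plate control. Conditions: 25 nM linked NS2B-NS3, pH 8.0 Tris buffer, titrated compounds, 15 min preincubation and 15 min reaction with 1.5 microM Rhod110 substrate at room temperature.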
row,Compound,Potency
1,CO[C@@H](C)Cn1c(=O)n(C)c2cnc3ccc(-c4cncc(C(C)(C)O)c4)cc3c21,inactive
2,C[C@@H]1O[C@@H](O[C@@H]2[C@@H](O)[C@@H](O[C@]3(CO)O[C@H](CO)[C@@H](O)[C@@H]3OC(=O)/C=C/c3ccc(O)cc3)O[C@H](CO)[C@H]2OC(=O)/C=C/c2ccc(O)cc2)[C@H](O)[C@H](O)[C@H]1O[C@@H]1O[C@@H](C)[C@H](O[C@@H]2OC[C@](O)(CO)[C@H]2O)[C@@H](O)[C@H]1O,inactive
3,O=C1NC(=O)C(c2cn(-c3ccccc3)nc2-c2ccc(F)cc2)N1 (stereo unspecified),inactive
4,CCN1CCN(Cc2ccc(Nc3ncc(F)c(-c4cc(F)c5nc(C)n(C(C)C)c5c4)n3)nc2)CC1,inactive
5,CCOc1ccc2nc(SCCN3CCOCC3)[nH]c2c1,inactive
6,COC(=O)C12C(=O)C(C)=C(O)C1(C)C(C)=CC1C3(CO)CCC(O)C(C)(C)C3CCC12C (stereo unspecified),inactive
7,c1ccc(-c2ncc(CN3CCN(c4ncccn4)CC3)[nH]2)cc1,inactive
8,COC(=O)CC(O)CC(O)/C=C/c1c(C)ccc2c1C(O)CC(C)C2 (stereo unspecified),inactive
9,CCCCC1CCN(CCCC(=O)c2ccccc2C)CC1,inactive
10,Cn1nnc(-c2ccc(-c3ccc(N4C[C@H](CO)OC4=O)cc3F)cn2)n1,inactive
11,CC(=O)N[C@H]1[C@H](O[C@H]2CC[C@@]3(C)C(CC[C@]4(C)C3CC=C3C5CC(C)(C)CC[C@]5(C(=O)O)[C@H](O)C[C@]34C)C2(C)C)O[C@H](CO[C@@H]2OC[C@H](O)[C@H](O)[C@H]2O[C@@H]2OC[C@@H](O)[C@H](O)[C@H]2O)[C@@H](O)[C@@H]1O (stereo partly specified),inactive
